Inconclusive results are not listed. Activity calls are given as the source filed them. Unless noted, calls follow the shape of the dose curve; as a rule, active = well fitted curve in the direction sought with a large enough effect; inconclusive = small, poorly fitted or top-dose-only effect, or another doubt; inactive = no such curve, though single readings can be large; an effect the other way counts as inactive or inconclusive.
Key:
[1] = biological target: Lysosomal acid glucosylceramidase (Homo sapiens) (UniProt P04062); assay: Glucocerebrosidase-p2 (AID 348; in the data active = potency below about 10 µM; also: potency is read from the fitted curve at half-maximal effect); conditions: purified GBA, blue fluorogenic substrate, 40 min
Chain of Lysosomal acid glucosylceramidase (Homo sapiens) (P04062 whole entry, looked up): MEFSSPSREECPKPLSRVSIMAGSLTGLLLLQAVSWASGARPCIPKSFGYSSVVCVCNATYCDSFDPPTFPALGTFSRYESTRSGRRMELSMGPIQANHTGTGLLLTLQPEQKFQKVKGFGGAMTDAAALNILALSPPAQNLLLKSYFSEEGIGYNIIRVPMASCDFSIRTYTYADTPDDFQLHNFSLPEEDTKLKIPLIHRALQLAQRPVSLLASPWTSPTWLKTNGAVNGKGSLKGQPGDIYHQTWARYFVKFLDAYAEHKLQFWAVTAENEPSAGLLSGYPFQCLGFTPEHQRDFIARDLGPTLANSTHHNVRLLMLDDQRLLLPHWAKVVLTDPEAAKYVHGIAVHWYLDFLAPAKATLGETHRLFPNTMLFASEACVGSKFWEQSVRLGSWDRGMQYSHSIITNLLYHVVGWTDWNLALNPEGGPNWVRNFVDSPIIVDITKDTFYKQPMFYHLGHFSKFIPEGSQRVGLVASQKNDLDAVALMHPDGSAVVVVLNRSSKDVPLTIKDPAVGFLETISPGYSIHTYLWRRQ
Outline: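 Compounds titrated from 0.6 nM upwards against 0.2 nM enzyme in pH 5.9 citric acid/KH2PO4, taurocholate, tween-20; blue fluorogenic substrate 80 uM, 40 min room temperature, stopped and read Ex 365/Em 440 for AC50.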

[2] = AP1 Signaling Pathway (AID 357; active = well fitted curve in either direction with a large enough effect, not every such curve was filed as active;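 also: ME-180 reporter cells stimulated with EGF at its EC50 level; % is scaled to controls: 0 for no effect and ±100 for the full control effect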); conditions: ME-180 AP-1-bla reporter, EGF-induced, beta-lactamase ratio, 5 h; at 7.69 µM (top of the series) unless noted
Outline: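 Cells are seeded overnight, exposed to compound titrations and an EC50 level of EGF for 5 hours at 37 °C, then loaded with CCF4 dye for 2.5 hours. Beta-lactamase activity under the AP-1 element is read as a blue/green ratio.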

[3] = biological target: Cytochrome P450 1A2 (Homo sapiens) (UniProt P05177); assay: p450-cyp1a2 (AID 410; calls by dose curve; also: potency is read from the fitted curve at half-maximal effect); conditions: recombinant CYP1A2, luciferin-ME demethylation, luminescence; series mostly up to 57 µM
Chain of Cytochrome P450 1A2 (Homo sapiens) (P05177 whole entry, looked up): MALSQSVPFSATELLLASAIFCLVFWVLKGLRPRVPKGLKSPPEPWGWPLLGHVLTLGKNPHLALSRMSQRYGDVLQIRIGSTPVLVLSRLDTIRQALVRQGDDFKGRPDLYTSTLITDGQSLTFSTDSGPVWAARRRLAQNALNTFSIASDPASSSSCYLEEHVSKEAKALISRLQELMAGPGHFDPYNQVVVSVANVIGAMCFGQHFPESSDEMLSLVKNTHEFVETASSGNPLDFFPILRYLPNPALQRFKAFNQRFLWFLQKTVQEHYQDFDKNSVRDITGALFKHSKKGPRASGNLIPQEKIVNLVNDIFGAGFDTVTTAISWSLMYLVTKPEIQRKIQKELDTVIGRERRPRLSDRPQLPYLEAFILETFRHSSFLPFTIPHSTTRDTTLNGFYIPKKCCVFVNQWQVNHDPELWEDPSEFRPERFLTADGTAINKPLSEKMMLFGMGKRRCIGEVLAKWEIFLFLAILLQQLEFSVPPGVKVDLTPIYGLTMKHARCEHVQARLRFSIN
Outline: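 Inhibition was calculated relative to 57 uM furafylline (full inhibition). The reaction used human CYP1A2 at 20nM with Luciferin-ME at its Km, 100uM, driven by an NADPH-regenerating system for 60 min at room temperature.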

[4] = NFAT Signaling Pathway (AID 444; active = well fitted curve in either direction with a large enough effect, not every such curve was filed as active;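 also: carbachol stimulus at about its EC50 of 1 µM final; % is scaled to controls: 0 for no effect and ±100 for the full control effect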); conditions: Jurkat NFAT-bla M1, carbachol, beta-lactamase ratio, 5 h; at 7.69 µM (top of the series) unless noted
Outline: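 Read-out: CCF4 FRET ratio (460 nm/530 nm) after 1 h RT dye loading, used for %activity and AC50 from titration series. Cells: Jurkat NFAT-β-lactamase/M1 line, treated with compound plus 1 uM carbachol for 5 h, 37 °C.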

[5] = Stat Signaling Pathway (AID 446; active = well fitted curve in either direction with a large enough effect, not every such curve was filed as active;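 also: ME-180 cervical cancer cells given 40 pM IL-6 alongside compound; SIE-controlled beta-lactamase reporter measured as 460/530 nm FRET emission ratio; % is scaled to controls: 0 for no effect and ±100 for the full control effect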); conditions: ME-180 SIE beta-lactamase reporter, IL-6 stimulated, 5 h; at 7.69 µM (top of the series) unless noted
Outline: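 Reporter line: ME-180 cervical carcinoma, SIE-beta-lactamase. Treatment: compound with 40 pM IL-6, 5 hrs, 37 C, in low-serum OPTI-MEM with 10 mM HEPES pH 7.3. Detection: 460/530 nm fluorescence.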

[6] = biological target: Glucocorticoid receptor (Homo sapiens) (UniProt P04150); assay: GR-GFP Redistribution (AID 450;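 active = compounds whose dose series gives a full or clear partial fitted curve of increased nuclear translocation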; also: potency is read from the fitted curve at half-maximal effect); conditions: U2OS GR-GFP nuclear translocation, laser cytometry, 2 h
Chain of Glucocorticoid receptor (Homo sapiens) (P04150 whole entry, looked up, the tested form may be a part): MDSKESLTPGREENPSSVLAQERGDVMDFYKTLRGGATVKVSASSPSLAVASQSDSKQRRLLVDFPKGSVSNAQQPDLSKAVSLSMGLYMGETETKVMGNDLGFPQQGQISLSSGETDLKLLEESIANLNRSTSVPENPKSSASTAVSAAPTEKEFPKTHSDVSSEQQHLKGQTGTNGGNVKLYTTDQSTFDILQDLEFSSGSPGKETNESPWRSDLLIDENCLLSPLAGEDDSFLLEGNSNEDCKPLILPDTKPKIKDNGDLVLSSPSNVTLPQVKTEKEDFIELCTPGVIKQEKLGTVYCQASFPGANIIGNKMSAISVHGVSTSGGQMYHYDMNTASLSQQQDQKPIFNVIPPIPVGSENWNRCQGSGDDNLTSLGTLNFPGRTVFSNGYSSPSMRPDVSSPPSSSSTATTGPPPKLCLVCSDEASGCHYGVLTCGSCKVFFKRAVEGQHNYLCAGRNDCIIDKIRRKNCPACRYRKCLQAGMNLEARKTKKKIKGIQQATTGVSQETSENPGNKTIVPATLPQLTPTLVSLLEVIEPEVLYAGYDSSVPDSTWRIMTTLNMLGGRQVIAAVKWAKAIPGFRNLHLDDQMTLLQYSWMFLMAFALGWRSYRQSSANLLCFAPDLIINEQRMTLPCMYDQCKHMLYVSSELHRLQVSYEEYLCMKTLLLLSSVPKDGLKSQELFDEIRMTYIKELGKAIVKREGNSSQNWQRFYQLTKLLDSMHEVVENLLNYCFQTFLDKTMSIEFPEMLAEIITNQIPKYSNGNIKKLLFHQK

[7] = biological target: Mitogen-activated protein kinase 10 (Mus musculus) (UniProt Q61831); assay: JNK3 AlphaScreen Assay (AID 530; active = well fitted curve in either direction with a large enough effect, not every such curve was filed as active;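 also: kinase came from lysate of stimulated human HepG2 cells; signal reports phosphorylation of biotinylated GST-cJun 1-79 at Ser73 with 10 µM ATP; % is scaled to controls: 0 for no effect and ±100 for the full control effect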); conditions: JNK3 lysate, c-Jun phosphorylation; series mostly up to 57.1 µM
Outline: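 Room-temperature AlphaScreen kinase assay; pre-activated HepG2 lysate as JNK3 source, biotin-GST-cJun(1-79) substrate, 10 uM ATP, compound 15 min preincubation.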

[8] = biological target: 3',5'-cyclic-AMP phosphodiesterase 4B (Homo sapiens) (UniProt Q07343); assay: qHTS Assay for Inhibitors of PDE-IV (AID 607; active = well fitted activation curve with a large enough effect in the main read-out, with a control signal flat, not every such curve was filed as active; also: potency is read from the fitted curve at half-maximal effect); conditions: HEK293 ACTOne CNG channel cells, membrane potential fluorescence; series mostly up to 22.9 µM
Chain of 3',5'-cyclic-AMP phosphodiesterase 4B (Homo sapiens) (Q07343 whole entry, looked up): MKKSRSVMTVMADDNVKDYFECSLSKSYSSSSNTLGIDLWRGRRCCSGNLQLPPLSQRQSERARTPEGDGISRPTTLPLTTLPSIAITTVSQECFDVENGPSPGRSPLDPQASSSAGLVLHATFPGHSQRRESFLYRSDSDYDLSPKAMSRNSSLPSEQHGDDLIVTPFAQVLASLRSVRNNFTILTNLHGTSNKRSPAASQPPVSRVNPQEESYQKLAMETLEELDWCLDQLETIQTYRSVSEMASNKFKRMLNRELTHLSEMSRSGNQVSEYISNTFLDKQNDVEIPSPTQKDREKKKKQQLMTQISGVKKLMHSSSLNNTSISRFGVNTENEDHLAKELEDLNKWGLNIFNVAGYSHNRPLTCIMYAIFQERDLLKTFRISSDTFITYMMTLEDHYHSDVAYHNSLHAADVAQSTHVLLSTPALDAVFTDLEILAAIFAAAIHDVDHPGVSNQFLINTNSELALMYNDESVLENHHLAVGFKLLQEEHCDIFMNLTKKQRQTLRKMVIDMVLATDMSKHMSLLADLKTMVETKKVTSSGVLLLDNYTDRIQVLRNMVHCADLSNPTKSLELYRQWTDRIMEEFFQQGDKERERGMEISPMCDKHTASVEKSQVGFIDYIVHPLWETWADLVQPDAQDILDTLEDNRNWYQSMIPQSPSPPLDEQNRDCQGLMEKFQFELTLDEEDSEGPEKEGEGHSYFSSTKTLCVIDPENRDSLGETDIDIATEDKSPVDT
Outline: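 Cell-based read-out of cAMP via a modified cyclic nucleotide-gated channel and membrane potential dye (535/590 nm) in HEK293 cells expressing PDE4 endogenously. Compounds tested up to 22.9 uM final; 100 uM RO 20-1724 reference.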

[9] = biological target: Cytochrome P450 3A4 (Homo sapiens) (UniProt P08684); assay: qHTS Assay for Inhibitors and Substrates of Cytochrome P450 3A4 (AID 884); conditions: recombinant CYP3A4, Luciferin-PPXE luminescence; series mostly up to 57.1 µM; also: potency is read from the fitted curve at half-maximal effect; nearly all actives have a fitted effect of over 50% in size
Chain of Cytochrome P450 3A4 (Homo sapiens) (P08684 whole entry, looked up): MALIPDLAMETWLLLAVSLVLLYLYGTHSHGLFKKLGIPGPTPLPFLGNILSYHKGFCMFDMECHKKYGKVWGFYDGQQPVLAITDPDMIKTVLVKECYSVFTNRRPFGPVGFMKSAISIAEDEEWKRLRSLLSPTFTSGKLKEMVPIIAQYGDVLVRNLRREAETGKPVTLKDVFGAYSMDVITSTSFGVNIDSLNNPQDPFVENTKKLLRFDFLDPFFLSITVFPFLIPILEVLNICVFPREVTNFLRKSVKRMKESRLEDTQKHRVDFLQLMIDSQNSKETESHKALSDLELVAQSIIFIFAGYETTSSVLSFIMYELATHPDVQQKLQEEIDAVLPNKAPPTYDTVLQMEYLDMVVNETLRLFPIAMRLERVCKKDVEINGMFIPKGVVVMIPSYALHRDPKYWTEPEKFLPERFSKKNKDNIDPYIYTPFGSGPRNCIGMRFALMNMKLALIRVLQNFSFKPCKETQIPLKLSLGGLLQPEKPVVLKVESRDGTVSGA
Outline: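 20 nM human CYP3A4 with 25 uM Luciferin-PPXE (at KM) in 200 mM KPO4, preincubated 10 min with compound; NADPH regeneration started a 60 min RT reaction. Luciferin detected by luminescence, normalized to 57 uM ketoconazole as full inhibition.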

[10] = biological target: Cytochrome P450 3A4 (Homo sapiens) (UniProt P08684); assay: qHTS Assay for Activators of Cytochrome P450 3A4 (AID 885); conditions: recombinant CYP3A4, Luciferin-PPXE luminescence, 60 min; series mostly up to 57.1 µM; also: nearly all actives have a fitted effect of over 65% in size
Outline: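 Signal was normalized against complete inhibition by 57 uM ketoconazole. The reaction used 20nM CYP3A4 with 25uM Luciferin-PPXE, 10-min compound preincubation and a 60-min NADPH-supported step at RT.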

[11] = qHTS Assay for Lipid Storage Modulators (AID 1519; calls by dose curve); conditions: Drosophila S3 cells, BODIPY lipid droplet/cell ratio, laser cytometry, cells loaded with oleic acid; for activity change, negative = inhibition: at 57.5 µM (top of the series)
Outline: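 Cells seeded at 5,000 per well were treated with compounds over a concentration series and loaded with oleic acid (400 uM, as added). Lipid droplet fluorescence (488 nm excitation, 500-530 nm channel) was read by laser-scanning cytometry and normalized to 20 uM Triacsin C.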

[12] = biological target: Dual specificity protein kinase CLK4 (Homo sapiens) (UniProt Q9HAZ1); assay: qHTS Assay for Inhibitors of CDC-like Kinase 4 (ADP-FP Assay) (AID 1795); conditions: Transcreener ADP fluorescence polarization; series mostly up to 50 µM;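 also: recombinant human CLK4 phosphorylating RS repeat peptide at 1 µM ATP; % is scaled to controls: 0 for no effect and ±100 for the full control effect; nearly all actives have a fitted effect of over 60% in size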
Chain of Dual specificity protein kinase CLK4 (Homo sapiens) (Q9HAZ1 whole entry, looked up): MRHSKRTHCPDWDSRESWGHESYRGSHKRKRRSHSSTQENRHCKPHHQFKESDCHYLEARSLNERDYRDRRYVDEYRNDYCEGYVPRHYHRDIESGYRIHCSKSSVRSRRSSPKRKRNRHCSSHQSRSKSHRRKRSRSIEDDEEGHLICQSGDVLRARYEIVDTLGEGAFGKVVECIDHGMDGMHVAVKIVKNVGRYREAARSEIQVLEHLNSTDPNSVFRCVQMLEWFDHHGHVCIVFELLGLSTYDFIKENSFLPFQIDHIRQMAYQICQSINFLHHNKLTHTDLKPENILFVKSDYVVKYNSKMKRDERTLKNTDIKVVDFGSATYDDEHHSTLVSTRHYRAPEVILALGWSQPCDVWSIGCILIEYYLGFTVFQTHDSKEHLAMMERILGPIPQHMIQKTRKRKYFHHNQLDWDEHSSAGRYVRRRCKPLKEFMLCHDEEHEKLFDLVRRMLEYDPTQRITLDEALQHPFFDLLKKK
Outline: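 Clk4 6.25 nM; RS peptide 100 uM; ATP 1 uM; 25 mM Tris pH 7.5, 10 mM MgCl2; 1 h reaction. ADP detected via antibody/orange tracer FP displacement; TG003 positive control.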

[13] = biological target: Ubiquitin carboxyl-terminal hydrolase 1 (Homo sapiens) (UniProt O94782); assay: Inhibitors of USP1/UAF1: Pilot qHTS (AID 504865); conditions: purified USP1/UAF1, Ub-rhodamine cleavage fluorescence; series mostly up to 54.9 µM;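 also: rhodamine fluorescence freed from ubiquitin-rhodamine substrate followed over time; top concentration of the series differs between compounds; % is scaled to controls: 0 for no effect and ±100 for the full control effect; nearly all actives have a fitted effect of over 35% in size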
Chain of Ubiquitin carboxyl-terminal hydrolase 1 (Homo sapiens) (O94782 whole entry, looked up): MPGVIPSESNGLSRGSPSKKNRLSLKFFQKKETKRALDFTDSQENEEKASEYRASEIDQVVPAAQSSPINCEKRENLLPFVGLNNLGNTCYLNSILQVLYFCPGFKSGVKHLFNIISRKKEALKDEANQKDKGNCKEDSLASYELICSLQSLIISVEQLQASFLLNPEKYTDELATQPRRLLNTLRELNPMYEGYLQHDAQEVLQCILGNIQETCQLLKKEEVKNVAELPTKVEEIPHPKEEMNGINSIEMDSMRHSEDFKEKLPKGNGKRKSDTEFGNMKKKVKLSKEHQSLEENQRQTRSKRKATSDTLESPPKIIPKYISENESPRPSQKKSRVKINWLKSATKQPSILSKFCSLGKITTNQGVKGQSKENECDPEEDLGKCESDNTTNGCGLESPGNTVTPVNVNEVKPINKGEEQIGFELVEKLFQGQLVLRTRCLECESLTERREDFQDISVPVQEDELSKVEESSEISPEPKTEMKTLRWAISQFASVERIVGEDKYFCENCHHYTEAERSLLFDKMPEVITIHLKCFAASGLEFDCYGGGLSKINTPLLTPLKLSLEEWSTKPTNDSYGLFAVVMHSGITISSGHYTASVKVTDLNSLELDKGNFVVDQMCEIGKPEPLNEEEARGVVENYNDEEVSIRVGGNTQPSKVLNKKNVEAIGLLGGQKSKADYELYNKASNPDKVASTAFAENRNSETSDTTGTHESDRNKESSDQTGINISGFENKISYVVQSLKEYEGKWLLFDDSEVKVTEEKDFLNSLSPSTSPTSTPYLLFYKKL
Outline: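 In 50mM HEPES pH 7.8 containing 0.5mM EDTA, 1mM TCEP, 0.1 mg/ml BSA and 0.01% Tween-20, 1nM USP1/UAF1 is exposed to compound for 15 min, then Ub-Rho (150nM final) is added and fluorescence is read over time.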

[14] = Primary qHTS for small molecule stabilizers of the endoplasmic reticulum resident proteome: Secreted ER Calcium Modulated Protein (SERCaMP) assay (AID 1508630); conditions: SH-SY5Y GLuc-SERCaMP (Gaussia luciferase released on ER calcium loss) secretion, thapsigargin, luminescence; series mostly up to 38.4 µM; also: % is scaled to controls: 0 for no effect and ±100 for the full control effect
Outline: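 GLuc-SERCaMP-expressing SH-SY5Y cells, pretreated 16 h with compound, are challenged with thapsigargin to empty ER calcium stores; after 4 h, coelenterazine is added directly to the medium and luminescence is imaged.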

[15] = biological target: Glucocorticoid receptor (Homo sapiens) (UniProt P04150); assay: GR-EFC Redistribution (AID 451; calls by dose curve; also: potency is read from the fitted curve at half-maximal effect); conditions: CHO-K1 GR-EFC translocation, beta-gal luminescence, 2 h
Outline: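 Translocation of GR-ED fusion to nuclear EA restores b-gal, read by luminescence after 1 h room-temperature detection. Engineered CHO-K1 biosensor cells, 1,000/well, exposed 2 h at 37 C to titrations up to 46 uM final.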

[16] = biological target: Cytochrome P450 2C19 (Homo sapiens) (UniProt P33261); assay: qHTS Assay for Inhibitors and Substrates of Cytochrome P450 2C19 (AID 899); conditions: recombinant CYP2C19, luciferin-H EGE luminescence; series mostly up to 57.1 µM; also: potency is read from the fitted curve at half-maximal effect; nearly all actives have a fitted effect of over 60% in size
Chain of Cytochrome P450 2C19 (Homo sapiens) (P33261 whole entry, looked up): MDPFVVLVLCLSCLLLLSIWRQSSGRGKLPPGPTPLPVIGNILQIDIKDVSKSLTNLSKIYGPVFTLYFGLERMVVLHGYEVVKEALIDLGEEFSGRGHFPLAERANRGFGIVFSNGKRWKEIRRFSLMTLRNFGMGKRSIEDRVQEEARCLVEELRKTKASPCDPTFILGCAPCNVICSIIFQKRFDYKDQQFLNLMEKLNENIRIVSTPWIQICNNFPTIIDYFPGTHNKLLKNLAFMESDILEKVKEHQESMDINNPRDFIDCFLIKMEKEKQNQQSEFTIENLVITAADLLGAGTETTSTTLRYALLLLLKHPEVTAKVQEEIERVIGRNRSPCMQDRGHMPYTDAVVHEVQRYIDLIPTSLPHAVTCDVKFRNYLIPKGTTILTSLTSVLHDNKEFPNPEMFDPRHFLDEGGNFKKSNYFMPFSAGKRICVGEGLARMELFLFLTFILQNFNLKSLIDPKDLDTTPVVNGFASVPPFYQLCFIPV
Outline: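 Reactions contain 5nM enzyme, 10uM Luciferin-H EGE (KM) and 50mM KPO4; compound preincubates 10 min at 37C, NADPH regeneration starts turnover for 60 min. Luminescence after detection reagent gives activity.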

[17] = qHTS Assay for Identification of Small Molecule Agonists for Hypoxia Response Element Signaling Pathway (AID 914; active = well fitted activation curve with a large enough effect in the signal ratio, with a control signal flat, not every such curve was filed as active; the % refers to the signal ratio; also: potency is read from the fitted curve at half-maximal effect); conditions: ME-180 (cervical carcinoma) HRE-bla reporter, beta-lactamase ratio, CoCl2, 17 h; activation: stronger effect = higher value
Outline: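 Compounds in a titration series were added to ME-180 reporter cells alongside an EC50 level of CoCl2. After 17 hours, beta-lactamase activity was read as the 460nm/530nm emission ratio of CCF4, giving AC50 values.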

[18] = measured here: cell count channel max response
[19] = measured here: lipid channel max response

Row | Structure (SMILES) | Potency [1] | activity change, negative = inhibition [2] | Potency [3] | activity change, negative = inhibition [4] | activity, negative = inhibition [5] | Potency [6] | outcome [7] | Potency [8] | Potency [9] | Potency [10] | activity change, negative = inhibition [11] | max response [11, 18] [%] | max response [11, 19] [%] | Potency [12] | Potency [13] | Potency [14] | Potency [15] | Potency [16] | Potency [17]
1 | COc1ccc(CNc2ncncc2-c2cccnc2)c(OC)c1 | > 11.4 µM (inactive) | 3.11% (inactive) | 3.16 µM (active) | 4.08% (inactive) | 0.586% (inactive) | > 46 µM (inactive) | inactive | inactive | 0.501 µM (active) | inactive | 4.88% (inactive) | 18.2 | 22.7 | inactive | inactive | inactive |  |  | 
2 | CN(Cc1ccco1)c1ncnc2ccc(-c3ccccc3C(F)(F)F)cc12 | > 11.4 µM (inactive) | 4.42% (inactive) | 5.01 µM (active) | -18.5% (inactive) | -19.3% (inactive) | > 46 µM (inactive) | inactive |  |  | inactive | -0.853% (inactive) | 20.9 | 18.1 | inactive |  | inactive | > 46 µM (inactive) | 3.16 µM (active) | 
3 | O=c1c(-c2cc(F)cc(F)c2)nc2cnc(N3CCNCC3)nc2n1C1CC1 | > 11.4 µM (inactive) |  | 3.16 µM (active) |  |  | > 9.22 µM (inactive) | inactive | inactive |  | inactive | 2.24% (inactive) | 4.49 | 4.55 | inactive | inactive | inactive | > 46 µM (inactive) |  | 2.51 µM (active)
4 | COc1ccccc1CNc1ncncc1-c1cccnc1 | > 11.4 µM (inactive) | 3.62% (inactive) | 0.794 µM (active) | 2.12% (inactive) | 5.57% (inactive) | > 46 µM (inactive) | inactive | inactive | 0.794 µM (active) | inactive | 3.76% (inactive) | 11.7 | 13.8 | inactive |  | inactive | > 46 µM (inactive) |  | 
5 | CCNc1ncc2nc(C)c(=O)n(C3CC3)c2n1 | > 11.4 µM (inactive) | -8.59% (inactive) | 5.01 µM (active) | -13.9% (inactive) | -2.73% (inactive) | > 9.22 µM (inactive) | inactive | 2.51 µM (active) |  |  | -1.33% (inactive) | 6.66 | 4.64 | inactive | inactive | inactive | > 46 µM (inactive) |  | 
6 | CCNc1ncc2nc(C)c(=O)n(Cc3ccc(F)cc3)c2n1 |  | -0.98% (inactive) | 1.58 µM (active) |  | -2.29% (inactive) | > 9.22 µM (inactive) | inactive | inactive |  | inactive | 3.29% (inactive) | 23.4 | 24.2 | inactive | inactive | inactive | > 46 µM (inactive) |  | 

— PubChem BioAssay (NCATS)
